Experimental data reported in PubChem BioAssay AID372 (MTDP, 2006).
Hit rate of the full screen: of about 100,000 compounds, about 770 (0.77%) were called active. This is one part of a sample in which actives are shown more often than they occur. Cut-off read from the data, not from the text of the source: active = inhibition above about 50%; inactive = the rest.

Target: Gag-Pol polyprotein (Human immunodeficiency virus type 1 group M subtype B (isolate HXB2)) (UniProt P04585)
Test: RNase H inhibition, HIV 1 Gag Pol polyprotein, FRET biochemical assay, screening (AID 372)
Conditions: HIV-1 RT RNase H, FRET RNA/DNA substrate fluorescence; at 10 µM; stronger effect = higher value

SMILES	inhibition
CCOC(=O)C1=C(C)N=c2s/c(=C\c3ccc(-c4cc(Cl)ccc4C)o3)c(=O)n2C1c1ccc(OC)cc1 (configuration not stated)	15% (inactive)
CCOC(=O)C1=C(C)N=c2s/c(=C\c3ccc(-c4ccc(Cl)cc4[N+](=O)[O-])o3)c(=O)n2C1c1ccc(OC)cc1 (configuration not stated)	43% (inactive)
O=C1NC(=O)N(Cc2ccco2)C(=O)/C1=C/c1ccc(OCCOc2ccccc2)cc1	13% (inactive)
O=[N+]([O-])c1ccc(C=Nc2ccc(F)cc2)s1	21% (inactive)
O=c1nc(/C=C/c2ccc(-c3ccc([N+](=O)[O-])cc3Cl)o2)cc(C(F)(F)F)[nH]1	20% (inactive)
CCOC(=O)C1=C(C)N=c2s/c(=C\c3ccc(-c4cc(C)c(C)c([N+](=O)[O-])c4)o3)c(=O)n2C1c1ccc2c(c1)OCO2 (configuration not stated)	50% (active)
O=C(N/N=C/c1cc([N+](=O)[O-])ccc1O)c1ccc(O)c(O)c1	35% (inactive)
CC(C)OC(=O)c1ccc(NC(=O)c2ccc(Br)cc2)cc1	11% (inactive)
COc1cc(C(=O)Nc2ccc(/C=C/C(=O)c3ccccc3)cc2)cc(OC)c1OC	63% (active)
COc1cc(C(=O)Nc2ccc(Cc3ccncc3)cc2)cc(OC)c1OC	56% (active)
CC(c1ccccc1)C1CC(=O)N(c2ccccc2)C1=O (configuration not stated)	0% (inactive)
O=C(CCCN1C(=O)/C(=C/c2ccccc2Cl)SC1=S)Nc1cccc(F)c1	14% (inactive)
Cc1ccc(OCCCNC(C)(C)C)c(C(C)(C)C)c1	62% (active)
CN1C(=O)S/C(=C/c2ccc(Sc3ccccc3)o2)C1=O	52% (active)
Cc1ccc(P(=O)(c2ccc(C)cc2)C(C)(C)O)cc1	0% (inactive)
CC(=O)c1cccc(NC(=O)CC2S/C(=N\N=C(/C)C(C)(C)C)NC2=O)c1 (configuration not stated)	7% (inactive)
CC(C)=NNC(=O)C(=O)Nc1ccc(Cl)c(Cl)c1	12% (inactive)
O=C1NC(=Nc2cccc(Cl)c2Cl)S/C1=C\c1ccc(O)cc1	12% (inactive)
O=c1oc2ccccc2cc1-c1nn(-c2ccccc2)cc1/C=N/O	21% (inactive)
Cc1sc2nc(SCC(=O)NCCO)[nH]c(=O)c2c1C	2% (inactive)
COc1cc([N+](=O)[O-])ccc1NC(=O)c1cc(Cl)ccc1Cl	22% (inactive)
COc1ccc(C(=O)Nc2ccc3oc(-c4ccccc4)nc3c2)cc1Cl	4% (inactive)
COC(=O)C1=C(C)N(C)C(=O)/C1=C\c1ccco1	11% (inactive)
c1ccc(-c2ccc(Oc3cc(-n4cccn4)ncn3)cc2)cc1	11% (inactive)
CCCC1CCC(c2ccc(C(=O)CCN(C)C)cc2)CC1 (configuration not stated)	25% (inactive)

SMILES	inhibition
CCCC(=O)Nc1ccc(N2CCOCC2)c(Cl)c1	0% (inactive)
O=C(COc1ccc2ccccc2c1)Nc1ccccc1C(=O)Nc1ccccc1	54% (active)
CCOc1ccc(C(=O)NC(=S)Nc2ccc(-c3nc4ccc(C)cc4o3)cc2)cc1Cl	56% (active)
CCCOC(=O)CSc1nc(C)cc(C)c1C#N	10% (inactive)
O=C(Nc1nc2ccc3ccccc3c2s1)c1ccc(Cl)cc1	54% (active)
Cc1cccc(OCCn2cc(C=C3C(=O)NC(=S)NC3=O)c3ccccc32)c1	7% (inactive)
Cc1c(NC(=S)NC(=O)/C=C/c2ccccc2)cccc1-c1nc2ncccc2o1	52% (active)
CC(=O)Oc1ccc2c(=O)c(-c3nc4ccccc4[nH]3)c(C)oc2c1	3% (inactive)
COc1ccc(-c2nc3cc(NC(=S)NC(=O)c4ccccc4C)ccc3o2)cc1	7% (inactive)
CCOC(=O)C1=C(C)N=c2s/c(=C\c3ccc(-c4ccc(Br)cc4[N+](=O)[O-])o3)c(=O)n2C1c1ccccc1 (configuration not stated)	48% (inactive)
COc1ccc(S(=O)(=O)N(CC(=O)NCc2ccccc2)Cc2ccccc2)cc1	10% (inactive)
O=C(Nc1ccc(S(=O)(=O)N2CCCCCC2)cc1)c1cccc([N+](=O)[O-])c1	9% (inactive)
O=C(Nc1nnc(Cc2ccc(Cl)cc2)s1)Nc1ccc(Cl)cc1Cl	37% (inactive)
O=C(Nc1sc2c(c1C(=O)Nc1ccccc1)CCCCC2)c1ccc([N+](=O)[O-])cc1	27% (inactive)
O=C(CSc1nc2ccccc2s1)Nc1ccc(F)c([N+](=O)[O-])c1	2% (inactive)
COc1ccc(C(=O)NC(=S)Nc2ccc(Br)cc2)cc1[N+](=O)[O-]	0% (inactive)
COC(=O)c1c(N)sc2c1CCc1ccccc1-2	9% (inactive)
CCOc1cc(/C=C2\C(=O)NC(=O)N(c3ccc(Cl)cc3)C2=O)cc(Cl)c1OCC	0% (inactive)
CCCOc1ccccc1C1C(C(=O)OCC2CCCO2)=C(C)NC2=C1C(=O)CCC2 (configuration not stated)	6% (inactive)
CC1=NN(c2ccc(S(N)(=O)=O)cc2)C(=O)/C1=C\c1ccc(-c2ccc(Cl)c(C(=O)O)c2)o1	6% (inactive)
O=C(Cc1ccc(Cl)cc1)Nc1cccc(-c2nc3cc(Cl)cc(Cl)c3o2)c1	2% (inactive)
O=C(COc1ccc(Cl)cc1Cl)Nc1ccccc1F	27% (inactive)
COC(=O)c1sc(NC(=O)C2CC3CCC2C3)c(C(N)=O)c1C (configuration not stated)	11% (inactive)
O=C1C(=O)N(c2ccc(Br)cn2)C(c2ccccc2[N+](=O)[O-])/C1=C(/O)c1ccccc1 (configuration not stated)	4% (inactive)
COc1cccc(C(=O)NCc2ccccc2OC)c1	2% (inactive)

SMILES	inhibition
C#CCSc1nncn1C(=O)/C=C/c1ccco1	19% (inactive)
CCOc1cc(/C=N/NC(=O)c2ccncc2)ccc1OC(=O)c1ccco1	5% (inactive)
COc1ccccc1N1C(=O)/C(=C/C(C)=C/c2ccccc2)SC1=S	13% (inactive)
COc1ccc(C(=O)NC(CC(=O)O)c2ccccc2)cc1 (configuration not stated)	0% (inactive)
Cc1ccccc1-c1nc2cc(NC(=O)c3ccc(C)c([N+](=O)[O-])c3)ccc2o1	41% (inactive)
CCOc1cc(/C=C(\C#N)c2nc3ccccc3s2)ccc1O	16% (inactive)
O=C(Nc1ccc2ccccc2c1)c1cc(I)ccc1Cl	23% (inactive)
Cc1cc(Cl)ccc1OCC(=O)Nc1cc(Cl)c(Cl)cc1Cl	5% (inactive)
O=C(N/N=C/c1ccc([N+](=O)[O-])cc1)c1ccccn1	7% (inactive)
COc1cc(/C=C2\SC(N)=NC2=O)ccc1OCc1cccc2ccccc12	52% (active)
Cc1cc([N+](=O)[O-])ccc1-c1ccc(C(=O)Nc2ccc3oc(-c4ccccc4)nc3c2)o1	15% (inactive)
CCOc1cc(CN2CCCCC2)ccc1OC	19% (inactive)
Nc1nnc(SCC(=O)Nc2ccccc2Oc2ccccc2)s1	4% (inactive)
Cc1ccc(/C=C2\SC(=S)N(CCC(=O)Nc3ccc(S(=O)(=O)Nc4nccs4)cc3)C2=O)cc1	23% (inactive)
O=C(NC(=S)Nc1ccc2oc(-c3ccc(Cl)cc3Cl)nc2c1)c1ccc(F)cc1	17% (inactive)
COC(=O)c1ccccc1NC(=O)COc1ccc(Cl)cc1C	4% (inactive)
Cc1ccccc1OCCOC(=O)Nc1ccc(Cl)c(Cl)c1	51% (active)
COc1ccc(CCNC(=O)C(=O)Nc2ccccc2)cc1	11% (inactive)
COc1ccc(S(=O)(=O)N(CCc2ccccc2)CC(=O)NC2CCCCC2)cc1	4% (inactive)
Cc1ccc(-c2nc(N/N=C/c3ccccc3)c3ccccc3n2)cc1	10% (inactive)
O=C(Nc1ccc2oc(-c3cccc(Cl)c3)nc2c1)c1cccc(F)c1	50% (active)
CCc1ccc2[nH]c3nc(NN)nnc3c2c1	5% (inactive)
CCOC(=O)C(CCCCCOc1ccccc1C(C)(C)C)C(=O)OCC	20% (inactive)
CN1C(=O)/C(=C/c2cccn2-c2ccc([N+](=O)[O-])cc2)SC1=S	42% (inactive)
C#CCOc1ccc(/C=C2/C(=O)NC(=O)N(c3ccccc3F)C2=O)cc1	0% (inactive)

SMILES	inhibition
COc1cc(/C=C2\SC(=O)N(c3ccccc3)C2=O)ccc1O	27% (inactive)
CCOC(=O)c1c(NC(=O)Cc2ccc(OC)cc2)sc2c1CCN(C(=O)OCC)C2	50% (active)
Cc1ccc(NC(=O)c2cccc([N+](=O)[O-])c2)cc1C	1% (inactive)
O=C(N/N=C/c1ccc(O)c(O)c1)c1cccc(I)c1	44% (inactive)
COc1ccc(C2CC(=O)C3=C(C2)NC(C)=C(C(=O)OCCOc2ccccc2)C3c2cccc(Br)c2)cc1 (configuration not stated)	6% (inactive)
O=C(/C=C/c1ccc(F)cc1)Nc1cccc2cccnc12	7% (inactive)
O=C1NC(=S)N(c2cccc(Br)c2)C(=O)/C1=C/c1cccn1-c1ccccc1	39% (inactive)
CC1CCN(C(=O)c2ccc(N(C)S(=O)(=O)c3ccccc3)cc2)CC1	51% (active)
Cc1ccc2nc(-c3ccc(NC(=O)c4ccc5ccccc5c4)cc3)oc2c1	59% (active)
O=C1/C(=C/c2cccc(O)c2)SC(=S)N1c1ccc(O)cc1	26% (inactive)
CCC(=O)Nc1ccc(NC(=S)NC(=O)c2ccco2)cc1	0% (inactive)
O=C(Nc1ccc(F)cc1F)c1cccc(I)c1	4% (inactive)
O=C(Nc1ccc2c(c1)C(=O)c1ccccc1C2=O)c1cccc(F)c1	49% (inactive)
O=C1NC(=O)N(c2ccccc2F)C(=O)/C1=C/c1ccc(OCc2cccc(C(=O)O)c2)cc1	4% (inactive)
O=C(NC(=S)Nc1cccc(-c2nc3ncccc3o2)c1)c1cccc(Cl)c1	23% (inactive)
Cc1cccc(/C=N/NC(=O)c2cc(O)cc(O)c2)c1	0% (inactive)
COc1ccc(OC)c(C2NC(=S)NC(C)=C2C(=O)OCCc2ccccc2)c1 (configuration not stated)	21% (inactive)
Cn1c(O)c(N=NC(=O)C2COc3cc4ccccc4cc3O2)c2ccccc21 (configuration not stated)	50% (active)
COc1ccccc1CC(=O)Nc1cc(C)ccn1	53% (active)
Cc1sc(NS(=O)(=O)c2ccc([N+](=O)[O-])cc2)nc1-c1ccc(Br)cc1	12% (inactive)
O=[N+]([O-])c1cc(C=Nn2c(-c3ccc(Cl)cc3Cl)n[nH]c2=S)ccc1Cl	37% (inactive)
O=C1OC2C=CC(Br)=CC2C=C1C(=O)N1CCSC1c1ccc2c3c(cccc13)CC2 (configuration not stated)	6% (inactive)
